# Experimental data reported in the supplement of paper PMC9262897, “Low-cost anti-mycobacterial drug discovery using engineered E. coli” (Nature Communications, 2022).
# Where a name gives a salt, the structure may show the parent alone. ± gives the standard deviation of the averaged measurements.
# Experiments:
# Test in all cases: growth (OD600 after 10 h); higher = more growth (less inhibition)
# [1] = tested on: E. coli TESEC Alr+ wild-type control; conditions: compound 0.1 mM; raw OD600 reference: median of DMSO wells 0.241, cell-free background 0.041
# Protocol: (§1)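 TESEC Mtb Alr E. coli, or the Alr+ wild-type control, in 384-well plates with Prestwick library compounds at 0.1 mM and 1% DMSO, across arabinose induction levels of 1E3 to 1E7 nM. Growth is read as OD600 after 10 h at 37 °C in triplicate biological replicates.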
# [2] = tested on: E. coli TESEC Mtb Alr; conditions: compound 0.1 mM
# Protocol: as §1
# [3] = tested on: E. coli TESEC Mtb Asd; conditions: compound 0.1 mM
# Protocol: (§2)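 TESEC E. coli strains in which the native enzyme is deleted and replaced by arabinose-inducible Mtb Asd, DapB, CysH or TrpD, each grown in its selective medium. Strains were screened against the Prestwick library at 0.1 mM and 1% DMSO in 384-well format at low and high arabinose induction. Growth is read as OD600 after 10 h in triplicate.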
# [4] = tested on: E. coli TESEC Mtb DapB; conditions: compound 0.1 mM
# Protocol: as §2
# [5] = tested on: E. coli TESEC Alr+ wild-type control; conditions: compound 0.1 mM; raw OD600 reference: median of DMSO wells 0.49, cell-free background 0.052
# Protocol: (§3)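 TESEC Mtb Alr E. coli (ΔaraC ΔtolC ΔentC Δalr ΔdadX, arabinose-inducible Mtb Alr) or the Alr+ wild-type control strain, grown in defined M9-fructose medium without D-alanine in 96-well plates with Prestwick library compounds at 0.1 mM and 1% DMSO. Low Alr induction is 0.1 µM arabinose and high induction is 10 mM arabinose.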
# [6] = tested on: E. coli TESEC Mtb Alr; conditions: compound 0.1 mM; remark: listed apart in the source
# Protocol: as §3
# [7] = arabinose 1000 nM, raw OD600 reference: median of DMSO wells 0.294, cell-free background 0.041
# [8] = arabinose 10000 nM, raw OD600 reference: median of DMSO wells 0.264, cell-free background 0.041
# [9] = arabinose 100000 nM, raw OD600 reference: median of DMSO wells 0.201, cell-free background 0.041
# [10] = arabinose 1000000 nM, raw OD600 reference: median of DMSO wells 0.193, cell-free background 0.041
# [11] = arabinose 10000000 nM, raw OD600 reference: median of DMSO wells 0.146, cell-free background 0.041
# [12] = arabinose induction (level): High, raw OD600 reference: median of DMSO wells 0.331, cell-free background 0.041
# [13] = arabinose induction (level): Low, raw OD600 reference: median of DMSO wells 0.417, cell-free background 0.041
# [14] = arabinose induction (level): High, raw OD600 reference: median of DMSO wells […], cell-free background 0.041
# [15] = arabinose induction (level): Low, raw OD600 reference: median of DMSO wells 0.227, cell-free background 0.041
# [16] = arabinose 100 nM, raw OD600 reference: median of DMSO wells 0.413, cell-free background 0.052
# [17] = arabinose 10000000 nM, raw OD600 reference: median of DMSO wells […], cell-free background 0.052
Structure (SMILES),growth [1],"growth [2, 7]","growth [2, 8]","growth [2, 9]","growth [2, 10]","growth [2, 11]","growth [3, 12]","growth [3, 13]","growth [4, 14]","growth [4, 15]",growth [5],"growth [6, 16]","growth [6, 17]"
"C[C@H]1C[C@@H]2[C@H]([C@@H](O)C[C@@]3(C)[C@H]2CC[C@]3(O)C(=O)CO)[C@@]2(C)C=CC(=O)C=C12 [Methylprednisolone, 6-alpha]",0.202 ± 0.0042,0.254 ± 0.013,0.243 ± 0.0096,0.1512 ± 0.0011,0.116 ± 0.0032,0.134 ± 0.0027,0.259 ± 0.024,0.475 ± 0.018,0.175 ± 0.0055,0.213 ± 0.023,0.459 ± 0.028,0.431 ± 0.0047,0.295 ± 0.021
COc1cc(C(=O)NCc2ccc(OCCN(C)C)cc2)cc(OC)c1OC [Trimethobenzamide hydrochloride],0.2204 ± 0.0014,0.295 ± 0.0097,0.254 ± 0.011,0.201 ± 0.017,0.158 ± 0.0074,0.159 ± 0.0019,0.227 ± 0.059,0.385 ± 0.015,0.203 ± 0.021,0.253 ± 0.018,0.464 ± 0.066,0.412 ± 0.005,0.354 ± 0.022
CC(=O)[C@@]1(O)CC[C@H]2[C@@H]3C[C@H](C)C4=CC(=O)C=C[C@]4(C)[C@@]3(F)[C@@H](O)C[C@@]21C [Fluorometholone],0.235 ± 0.021,0.308 ± 0.011,0.248 ± 0.011,0.2 ± 0.018,0.13 ± 0.007,0.153 ± 0.0031,0.457 ± 0.013,0.428 ± 0.019,0.209 ± 0.0065,0.272 ± 0.017,0.447 ± 0.013,0.423 ± 0.007,0.334 ± 0.049
O=C1c2cccc3c2[C@H](CCC3)CN1[C@@H]1CN2CCC1CC2 [Palonosetron hydrochloride],0.212 ± 0.017,0.281 ± 0.0041,0.263 ± 0.013,0.177 ± 0.01,0.165 ± 0.0085,0.151 ± 0.0037,0.267 ± 0.049,0.279 ± 0.045,0.198 ± 0.0067,0.235 ± 0.02,0.601 ± 0.042,0.417 ± 0.011,0.307 ± 0.022
O=c1[nH]c(=O)n(C2CCCO2)cc1F (stereo not given) [Tegafur],0.2441 ± 0.0016,0.284 ± 0.0093,0.2613 ± 0.001,0.208 ± 0.0031,0.224 ± 0.013,0.135 ± 0.0053,0.366 ± 0.03,0.359 ± 0.091,0.2018 ± 0.0016,0.23 ± 0.032,0.586 ± 0.12,0.407 ± 0.011,0.346 ± 0.011
COC(=O)Nc1nc2cc(Sc3ccccc3)ccc2[nH]1 [Fenbendazole],0.233 ± 0.0041,0.273 ± 0.022,0.273 ± 0.012,0.189 ± 0.012,0.195 ± 0.057,0.144 ± 0.0032,0.382 ± 0.11,0.434 ± 0.018,0.2 ± 0.013,0.252 ± 0.041,0.56 ± 0.072,0.421 ± 0.0066,0.352 ± 0.025
Cc1noc(NS(=O)(=O)c2ccc(N)cc2)c1C [Sulfisoxazole],0.248 ± 0.0068,0.274 ± 0.021,0.203 ± 0.0055,0.213 ± 0.042,0.12 ± 0.0019,0.149 ± 0.0027,0.308 ± 0.035,0.386 ± 0.073,0.19 ± 0.0067,0.205 ± 0.022,0.588 ± 0.015,0.424 ± 0.012,0.313 ± 0.019
CCCc1nc(C)c2c(=O)nc(-c3cc(S(=O)(=O)N4CCN(CC)CC4)ccc3OCC)[nH]n12 [Vardenafil],0.148 ± 0.0033,0.221 ± 0.0081,0.26 ± 0.011,0.18 ± 0.0021,0.107 ± 0.0037,0.126 ± 0.0068,0.189 ± 0.02,0.238 ± 0.052,0.151 ± 0.0082,0.173 ± 0.018,0.55 ± 0.11,0.41 ± 0.0051,0.305 ± 0.014
CCOC(=O)c1ccc(N)cc1 [Benzocaine],0.249 ± 0.0072,0.324 ± 0.02,0.263 ± 0.0073,0.213 ± 0.011,0.182 ± 0.0029,0.1551 ± 0.0012,0.469 ± 0.013,0.453 ± 0.027,0.212 ± 0.013,0.24 ± 0.034,0.432 ± 0.0086,0.4093 ± 0.00068,0.323 ± 0.018
Nc1nc2c(ncn2COC(CO)CO)c(=O)[nH]1 [Ganciclovir],0.236 ± 0.0046,0.283 ± 0.0092,0.2718 ± 0.0013,0.202 ± 0.023,0.183 ± 0.003,0.136 ± 0.0066,0.314 ± 0.011,0.411 ± 0.019,0.21 ± 0.023,0.245 ± 0.013,0.473 ± 0.057,0.417 ± 0.016,0.365 ± 0.0063
CC(=O)Nc1c(I)c(NC(C)=O)c(I)c(C(=O)O)c1I [Diatrizoic acid dihydrate],0.234 ± 0.0051,0.285 ± 0.0023,0.255 ± 0.0056,0.191 ± 0.017,0.213 ± 0.0043,0.131 ± 0.01,0.297 ± 0.043,0.326 ± 0.053,0.197 ± 0.013,0.235 ± 0.023,0.537 ± 0.08,0.424 ± 0.011,0.348 ± 0.0074
CNCCC=C1c2ccccc2CCc2ccccc21 [Nortriptyline hydrochloride],0.188 ± 0.014,0.181 ± 0.0093,0.205 ± 0.011,0.155 ± 0.01,0.0683 ± 0.00076,0.0845 ± 0.0019,0.137 ± 0.0013,0.179 ± 0.0089,0.185 ± 0.025,0.195 ± 0.04,0.46 ± 0.061,0.4083 ± 0.0029,0.264 ± 0.013
NS(=O)(=O)c1cc2c(cc1Cl)NCNS2(=O)=O [Hydrochlorothiazide],0.245 ± 0.0063,0.282 ± 0.019,0.255 ± 0.006,0.234 ± 0.011,0.166 ± 0.0054,0.14 ± 0.0039,0.367 ± 0.053,0.408 ± 0.031,0.201 ± 0.013,0.244 ± 0.027,0.448 ± 0.062,0.41 ± 0.014,0.367 ± 0.019
COc1cc(C(=O)OCCCN2CCCN(CCCOC(=O)c3cc(OC)c(OC)c(OC)c3)CC2)cc(OC)c1OC [Dilazep dihydrochloride],0.174 ± 0.0063,0.264 ± 0.034,0.291 ± 0.0076,0.18 ± 0.0077,0.118 ± 0.0022,0.154 ± 0.0029,0.232 ± 0.023,0.35 ± 0.051,0.171 ± 0.013,0.211 ± 0.034,0.416 ± 0.034,0.417 ± 0.012,0.316 ± 0.029
C=C[C@H]1CN2CC[C@H]1C[C@@H]2[C@@H](O)c1ccnc2ccc(OC)cc12 [Quinidine hydrochloride monohydrate],0.22 ± 0.004,0.28 ± 0.019,0.265 ± 0.01,0.181 ± 0.0089,0.138 ± 0.0072,0.144 ± 0.0058,0.239 ± 0.04,0.412 ± 0.012,0.198 ± 0.0064,0.229 ± 0.034,0.483 ± 0.07,0.4326 ± 0.004,0.356 ± 0.0089
